Most compounds without a hit are left out; they make up all but 19% or so of the library.
TDP1 inh: qHTS Assay for Inhibitors of Tyrosyl-DNA Phosphodiesterase (TDP1). Tyrosyl-DNA phosphodiesterase 1 (Homo sapiens), Q9NUW8. recombinant TDP1, AlphaScreen DNA substrate cleavage. Potency, µM (series often up to 130 µM), usual class: inhibitors. hit rate 0.28% among 350,000; also: nearly all actives have a fitted effect of over 40% in size
Target sequence (Q9NUW8 whole entry, looked up): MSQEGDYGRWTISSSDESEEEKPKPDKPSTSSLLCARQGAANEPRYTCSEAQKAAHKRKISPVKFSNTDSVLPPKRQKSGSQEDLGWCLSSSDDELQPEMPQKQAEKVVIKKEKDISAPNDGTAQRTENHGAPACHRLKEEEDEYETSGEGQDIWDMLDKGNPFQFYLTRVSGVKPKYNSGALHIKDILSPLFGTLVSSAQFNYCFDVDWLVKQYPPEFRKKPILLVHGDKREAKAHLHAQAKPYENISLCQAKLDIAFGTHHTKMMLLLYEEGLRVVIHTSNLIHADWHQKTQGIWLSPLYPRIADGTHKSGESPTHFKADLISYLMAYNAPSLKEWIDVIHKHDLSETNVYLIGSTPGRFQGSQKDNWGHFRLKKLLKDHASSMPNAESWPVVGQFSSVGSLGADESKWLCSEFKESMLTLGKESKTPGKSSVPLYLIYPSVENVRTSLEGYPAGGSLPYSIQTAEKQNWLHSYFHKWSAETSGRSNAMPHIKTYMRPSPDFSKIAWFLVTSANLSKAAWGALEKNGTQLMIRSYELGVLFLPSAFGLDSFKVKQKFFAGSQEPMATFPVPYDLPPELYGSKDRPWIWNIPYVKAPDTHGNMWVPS
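E. coli-derived human Tdp1, 1 nM final. Cpd preinc 15 min RT; substrate 15 nM final, 5 min RT; AS bead mix 10 ug/ml final, 10 min RT. Signal loss = tyrosine-FITC cleavage. No-enzyme wells = max signal.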
TDP1 cell noCPT: qHTS for Inhibitors of human tyrosyl-DNA phosphodiesterase 1 (TDP1): qHTS in cells in absence of CPT | hit rate 15% among 420,000 | Potency, µM (top dose mostly 46.2 µM), usual class: inhibitors | AID 686978, 2013 | DT40 Tdp1-/- hTDP1 cells, no CPT, ATP luminescence, 48 h; also: nearly all actives have a fitted effect of over 55% in size
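Chicken DT40 Tdp1-/- cells complemented with human TDP1, screened without camptothecin (DMSO vehicle only), 400 cells/well. Compounds pin-transferred, cells incubated at 37 °C for at least 48 hr. Growth read as ATP-dependent luminescence (CellTiter-Glo, 30 min at RT).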
IL-1B inflam inh: qHTS for Inhibitors of Inflammasome Signaling: IL-1-beta AlphaLISA Primary Screen; THP-1 LPS/ATP IL-1B secretion, AlphaLISA, 16 h; hits give low values; activity change, % at 57.5 µM; hit rate 4.7% among 360,000; in the data active = activity change below about -50%; inconclusive = mostly about -30% to -49%
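THP-1 cells pretreated 1 hr with compounds (up to 57.5 uM final), then stimulated with LPS (250 ng/mL final) plus ATP (1.25 mM final); secreted IL-1B measured by AlphaLISA after 16 hr, decreased signal indicating inhibition.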
DT40 TDP1 CPT: qHTS for Inhibitors of human tyrosyl-DNA phosphodiesterase 1 (TDP1): qHTS in cells in presence of CPT; chicken DT40 Tdp1-/-;hTDP1 cells + 20 nM CPT, ATP luminescence, 48 h; Potency, µM (doses to about 46.2 µM), usual class: inhibitors; hit rate 12% among 420,000; AID 686979, 2013; also: nearly all actives have a fitted effect of over 55% in size
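Chicken DT40 Tdp1-/- cells complemented with human TDP1, 400 cells/well, exposed to compounds plus 20 nM camptothecin for at least 48 h at 37 C; viability read as ATP content by CellTiter-Glo luminescence.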
TGFb SMAD3 inh: qHTS for Inhibitors of TGF-b | HepG2 CAGA-GFP TGF-b/SMAD3 reporter, GFP fluorescence, 18 h; TGF-beta stimulated, 500 pg/mL final | Potency, µM (top dose mostly 46.1 µM), hits mostly inhibitors | hit rate 1.2% among 410,000 | AID 588855, 2011; also: nearly all actives have a fitted effect of over 65% in size
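Inhibition of TGF-beta-driven CAGA-GFP reporter expression in HEPG2 cells is measured by cellular GFP fluorescence after 18 h stimulation with 500 pg/mL recombinant TGF-beta in 1% FBS medium at 37 degrees C.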
HepG2 viability: qHTS for Inhibitors of TGF-b: Cytotox Counterscreen; HepG2 CAGA-GFP viability, ATP luminescence, 18 h; Potency, µM (titrated, usually from 46.1 µM), hits mostly cytotoxic; hit rate 0.76% among 410,000
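CellTiter-Glo luminescence gave cytotoxicity after 18 hours at 37 degrees C. The cells were HepG2 CAGA-GFP in 1% FBS DMEM, stimulated with 500 pg/mL TGF-beta after compound addition. %Activity was normalised to no-cell wells (complete cell-killing) and DMSO (no toxicity), and curves were fitted and classified.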
Hits are given with their value; – = inactive; ? = inconclusive; · = no result given; ! = not confirmed by another sample; [ ] = remark or other dose. Unless noted, calls follow the shape of the dose curve; as a rule, active = well fitted curve in the direction sought with a large enough effect; inconclusive = small, poorly fitted or top-dose-only effect, or another doubt; inactive = no such curve, though single readings can be large; an effect the other way counts as inactive or inconclusive.

SMILES	TDP1 inh	TDP1 cell noCPT	IL-1B inflam inh	DT40 TDP1 CPT	TGFb SMAD3 inh	HepG2 viability
Cc1nc(N2CCCC2)ncc1C(=O)Nc1ccc(F)cc1F	–	–	·	–	–	–
O=[N+]([O-])c1c(NCCCO)cc(Sc2ccc(Cl)cc2)c2nonc12	–	1.5µM	-106	1.3µM	–	–
CC(C)[C@@H](CC(=O)N[C@@H]1CCCC[C@H]1C(=O)N[C@H](CC(=O)N[C@@H](CCC(=O)O)CC(=O)O)Cc1ccccc1)NC(=O)C[C@H](Cc1c[nH]c2ccccc12)NC(=O)[C@@H]1CCCC[C@H]1N	–	·	·	·	·	·
COc1ccc(Cn2c(=O)c3cccnc3n(CC(=O)Nc3c(C)cc(C)cc3C)c2=O)cc1	–	?	·	?	–	–
COc1ccccc1CNC(=O)CCC1N=C2c3ccccc3N=C(SCC(=O)Nc3ccc(F)cc3)N2C1=O (centres undefined)	–	–	·	–	–	–
Cc1ccc2nc(Cl)c(C3CC(c4cccs4)=NN3C(=O)CCCC(=O)O)cc2c1 (centres undefined)	–	8.2µM	–	–	–	–
COCCN1C(=O)N(c2cccc(C)c2)C(=O)C1CC(=O)Nc1ccc(OC)cc1 (centres undefined)	–	–	–	–	–	–
Cc1ccc(NC(=O)c2cccnc2)c([N+](=O)[O-])c1	·	18µM	?	18µM	–	–
O=[N+]([O-])c1cncc([N+](=O)[O-])c1Nc1ccccc1Cl	–	23µM	–	18µM	?	–
Cc1ccc(-n2nc3c(c2NC(=O)/C=C\c2ccc4c(c2)OCO4)CSC3)cc1	–	18.4µM	–	?	–	–
O=C(Cn1ccccc1=S)c1ccc(Cl)c(Cl)c1	·	–	-81	–	–	–
CNC(=S)N(Cc1ccc(OC)cc1)Cc1cc2cc(C)ccc2[nH]c1=O	–	–	–	–	–	–
Cc1ccc(NC(=O)N(Cc2cccnc2)Cc2ccco2)cc1C	–	–	–	–	–	–
Cn1c(/C=N/NC(=O)c2ccccc2)nc2ccccc21	?	25.9µM	–	?	–	–
COc1cccc(CNC(=O)c2cc(-c3ccc(Cl)s3)nc3ccccc23)c1	–	?	·	?	–	–
Cc1ccc(C)c(S(=O)(=O)N2CCCN(C)CC2)c1	–	–	–	–	–	–
Cc1ccc(NC(=S)N/N=C/c2cccn2Cc2ccccc2F)cc1	–	3.66µM	–	4.61µM	–	–
C[C@@]12CCc3occc3[C@H]1CC[C@@]13C[C@@H](CC[C@H]12)[C@@](O)(CO)C3	–	·	·	·	·	·
CC(=O)c1c(C)[nH]c(C(=O)N2CCN(c3cc(Cl)ccc3C)CC2)c1C	–	5.8µM	–	10.3µM	–	–
CC(=O)OC1CC2C(C)(C)C(O)CCC2(C)C2CC[C@]3(C)C(=CC(=O)OC3c3ccoc3)C12C (some centres undefined)	–	–	·	–	·	·
Cn1nc(C(=O)NC2CCCCC2)c2ccccc2c1=O	–	–	–	–	–	–
Fc1ccccc1N1CCN(c2ncnc3nc[nH]c23)CC1	·	–	–	–	–	–
COc1ccccc1CCNC(=O)c1cc2c(=O)n3cccc(C)c3nc2n1C	–	–	·	–	–	–
Cc1cccc(-n2ncc3c(Nc4ccc(Oc5ccc(Cl)cc5)cc4)ncnc32)c1	–	14.6µM	·	18.4µM	–	–
CCC(c1nnnn1-c1ccc2c(c1)OCCO2)N1CCN(C/C=C/c2ccccc2)CC1 (centres undefined)	·	13µM	–	?	?	–
SMILES	TDP1 inh	TDP1 cell noCPT	IL-1B inflam inh	DT40 TDP1 CPT	TGFb SMAD3 inh	HepG2 viability
O=C(Nc1ccc(OC(F)F)cc1)c1nc(SCc2ccccc2F)ncc1Cl	·	13µM	·	?	–	–
COc1ccc(NC(=O)CN(C)C(=O)c2cn(-c3ccccc3)nc2-c2ccc(F)cc2)cc1	–	?	-53	?	?	–
CCCCOc1ccc(C(=O)NCC(=O)N2CCN(Cc3ccc4c(c3)OCO4)CC2)cc1	–	13µM	–	?	–	–
COc1ccc(-n2c3c(c(=O)[nH]c2=O)C(NC(=O)c2ccccc2Cl)(C(F)(F)F)C(=O)N3)cc1 (centres undefined)	–	–	·	–	–	–
COc1ccc(N2CCN(c3cc(C(=O)Nc4cc(OC)c(OC)c(OC)c4)ncn3)CC2)cc1OC	·	18.4µM	–	14.6µM	–	–
C[C@@H]1CN([C@@H](C)CO)C(=O)c2cc(NS(=O)(=O)c3cccs3)ccc2O[C@H]1CN(C)Cc1ccc(C(F)(F)F)cc1	–	26µM	-63	?	?	–
CN(C(=O)CSc1nc2ccccc2n1Cc1cccc(C(F)(F)F)c1)c1ccccc1	–	16µM	·	18µM	?	–
COc1ccc(CNC(=O)C[C@H]2C(=O)N(Cc3ccccc3)C[C@@H]2Cc2ccccc2)cc1	·	18µM	–	?	?	–
NS(=O)(=O)c1cccc(NC(=O)CC(NC(=O)c2ccccc2Cl)c2ccccc2)c1 (centres undefined)	·	–	–	–	–	–
COc1ccc2c(c1)Cc1sc(NC(=O)c3ccccc3)nc1-2	–	?	–	?	–	–
Cc1cc(C(=O)c2ccccc2)cc(C)c1O	·	–	–	–	–	–
COc1ccc(CCNC(=O)c2ccc3c(SCC(=O)O)c4c(nc3c2)CCCC4)cc1OC	–	–	–	–	–	–
CCOC(=O)c1c(C)n(-c2ccccc2)c2ccc(OCCN(C)C)cc12	·	?	-80	?	–	–
CCCCC(OC(=O)CNC(=O)c1ccccc1)C(=O)Nc1cc(C(F)(F)F)ccc1Cl (centres undefined)	–	·	·	·	·	·
Cc1cccc(C2c3[nH]c4ccccc4c3CCN2C(=O)c2nn(C)c(=O)c3ccccc23)n1 (centres undefined)	–	?	-59	?	–	–
CSc1ccccc1NC(=O)CN(C)C(=O)COc1cccc2cccnc12	–	3.3µM	–	5.2µM	?	11µM
O=C(CNS(=O)(=O)c1ccc(F)cc1)Nc1ccc(C(F)(F)F)cc1	–	18µM	–	18µM	–	–
Cc1noc(C)c1-c1cncnc1NC1CC1	28µM	–	·	–	·	·
COc1ccccc1CNC(=O)CSc1ncc(C(=O)Nc2ccccc2)c(=O)n1C	–	14.6µM	–	16.4µM	–	–
COc1ccc(C(OCC(O)CNCCc2ccccc2)c2ccc(OC)cc2)cc1 (centres undefined)	·	18.4µM	-107.2	23.1µM	?	–
CN(C)C(=O)c1cc(C(=O)Cc2ccccc2)c[nH]1	·	–	–	–	–	–
